# According to paper PMC11062922 (Nature Chemical Biology, 2023):
# Like-named read-outs stand apart in the source and are kept apart here.
# How the values were obtained:
# Design in all cases: species or system human, MV4-11 + K-562 + COLO205 + SK-N-BE2 + OVCAR-8
# [1] = test system: DYRK1A; settings: read-out: apparent Kd; compound concentrations: 100 nM and 1000 nM (sheet 'Samples'), CATDS: 0.14801064181583801; n = 1
# [2] = test system: PRKD2; settings: read-out: apparent Kd, n = 1
# [3] = test system: PRKD3; settings: read-out: apparent Kd, n = 1
# [4] = test system: STK10; settings: read-out: apparent Kd, n = 1
# [5] = test system: CDK7; settings: read-out: apparent Kd, n = 1
# [6] = test system: ERCC2; settings: read-out: apparent Kd, n = 1
# [7] = test system: FER; settings: read-out: apparent Kd, n = 1
# [8] = test system: LATS1; settings: read-out: apparent Kd, n = 1
# [9] = test system: MARK4; settings: read-out: apparent Kd, compound concentrations: 100 nM and 1000 nM (sheet 'Samples'), n = 1
# [10] = test system: PLK4; settings: read-out: apparent Kd, n = 1
# [11] = test system: PRKAA1; settings: read-out: apparent Kd, n = 1
# [12] = test system: PRKCQ; settings: read-out: apparent Kd, n = 1
# [13] = test system: PTK2B; settings: read-out: apparent Kd, n = 1
# [14] = test system: PTK2; settings: read-out: apparent Kd, n = 1
# [15] = test system: RPS6KA6; settings: read-out: apparent Kd, n = 1
# [16] = test system: TNK2; settings: read-out: apparent Kd, n = 1
# [17] = test system: CDKL5; settings: read-out: apparent Kd, n = 1
# [18] = test system: FLT3; settings: read-out: apparent Kd; compound concentrations: 100 nM and 1000 nM (sheet 'Samples'), CATDS: 1.0367577324715899E-2; n = 1
# [19] = test system: MYLK3; settings: read-out: apparent Kd; compound concentrations: 100 nM and 1000 nM (sheet 'Samples'), CATDS: 6.6633165686717103E-3; n = 1
# [20] = test system: PRKCD; settings: read-out: apparent Kd; compound concentrations: 100 nM and 1000 nM (sheet 'Samples'), CATDS: 7.1591971083295198E-3; n = 1
# [21] = compound concentrations:100 nM and 1000 nM (sheet 'Samples')
smiles,measurement,setting,value
CONC1=NC(=O)/C(=C/c2ccc3ncccc3c2)S1 [RO4613269-000],potency estimated from few doses,[1],1100 nM
Cc1cccc(-c2nc(Nc3ccncc3)c3sccc3n2)n1 [GW869641X],potency estimated from few doses,[2]; [21],1.4 nM
same,potency estimated from few doses,[3]; [21],3.56 nM
same,potency estimated from few doses,[4]; [21],1730 nM
Clc1cc(Cl)cc(Nc2ccnc(Nc3cc(Cl)cc(Cl)c3)n2)c1 [GSK175726A],potency estimated from few doses,"[5]; compound concentrations: 100 nM and 1000 nM (sheet 'Samples'), CATDS: 1.9330129421886999E-2",142 nM
same,potency estimated from few doses,"[6]; compound concentrations: 100 nM and 1000 nM (sheet 'Samples'), CATDS: 2.00031391959163E-2",132 nM
same,potency estimated from few doses,"[7]; compound concentrations: 100 nM and 1000 nM (sheet 'Samples'), CATDS: 2.0209257750724199E-2",130 nM
same,potency estimated from few doses,"[8]; compound concentrations: 100 nM and 1000 nM (sheet 'Samples'), CATDS: 8.3705854443938306E-3",1830 nM
same,potency estimated from few doses,[9]; CATDS: 9.0821419541050104E-3,1200 nM
same,potency estimated from few doses,"[10]; compound concentrations: 100 nM and 1000 nM (sheet 'Samples'), CATDS: 9.9833619636259807E-3",805 nM
same,potency estimated from few doses,"[11]; compound concentrations: 100 nM and 1000 nM (sheet 'Samples'), CATDS: 1.70258179859262E-2",183 nM
same,potency estimated from few doses,"[12]; compound concentrations: 100 nM and 1000 nM (sheet 'Samples'), CATDS: 8.3428687268584899E-3",1870 nM
same,potency estimated from few doses,"[13]; compound concentrations: 100 nM and 1000 nM (sheet 'Samples'), CATDS: 1.7764778222698001E-2",168 nM
same,potency estimated from few doses,"[14]; compound concentrations: 100 nM and 1000 nM (sheet 'Samples'), CATDS: 2.2055583015587899E-2",111 nM
same,potency estimated from few doses,"[15]; compound concentrations: 100 nM and 1000 nM (sheet 'Samples'), CATDS: 2.32464475712073E-2",101 nM
same,potency estimated from few doses,"[4]; compound concentrations: 100 nM and 1000 nM (sheet 'Samples'), CATDS: 8.4721916216742802E-3",1710 nM
same,potency estimated from few doses,"[16]; compound concentrations: 100 nM and 1000 nM (sheet 'Samples'), CATDS: 2.7223225317324601E-2",77.1 nM
CN(c1ccc(NC(=O)Nc2cccc(Cl)c2)cc1)c1ccnc(N)n1.Cl [GW830707A],potency estimated from few doses,"[5]; compound concentrations: 100 nM and 1000 nM (sheet 'Samples'), CATDS: 2.70910980037193E-2",25.3 nM
same,potency estimated from few doses,"[6]; compound concentrations: 100 nM and 1000 nM (sheet 'Samples'), CATDS: 2.8634029570059099E-2",22.5 nM
same,potency estimated from few doses,"[7]; compound concentrations: 100 nM and 1000 nM (sheet 'Samples'), CATDS: 3.09824946210665E-2",19.3 nM
same,potency estimated from few doses,"[11]; compound concentrations: 100 nM and 1000 nM (sheet 'Samples'), CATDS: 2.0241658974681501E-2",51.3 nM
same,potency estimated from few doses,"[13]; compound concentrations: 100 nM and 1000 nM (sheet 'Samples'), CATDS: 2.3206005567305101E-2",35.9 nM
same,potency estimated from few doses,"[14]; compound concentrations: 100 nM and 1000 nM (sheet 'Samples'), CATDS: 2.6556868558213102E-2",26.4 nM
same,potency estimated from few doses,"[15]; compound concentrations: 100 nM and 1000 nM (sheet 'Samples'), CATDS: 2.8909241119288599E-2",22.1 nM
same,potency estimated from few doses,"[16]; compound concentrations: 100 nM and 1000 nM (sheet 'Samples'), CATDS: 3.7589632297420301E-2",13.5 nM
CCn1c(-c2nonc2N)nc2c(C#CCN)ncc(OCCCN)c21.O=C(O)C(F)(F)F [GSK561866B],potency estimated from few doses,"[8]; compound concentrations: 100 nM and 1000 nM (sheet 'Samples'), CATDS: 0.187665654048491",38.9 nM
CC(C)N1CCC(n2cnc(-c3ccc(F)cc3)c2-c2ccnc(N)n2)CC1 [SB-223132],potency estimated from few doses,[5]; [21],310 nM
same,potency estimated from few doses,[17]; [21],1520 nM
same,potency estimated from few doses,[6]; [21],206 nM
same,potency estimated from few doses,[7]; [21],358 nM
same,potency estimated from few doses,[10]; [21],757 nM
same,potency estimated from few doses,[11]; [21],631 nM
same,potency estimated from few doses,[13]; [21],378 nM
same,potency estimated from few doses,[14]; [21],433 nM
same,potency estimated from few doses,[15]; [21],466 nM
same,potency estimated from few doses,[4]; [21],2020 nM
same,potency estimated from few doses,[16]; [21],374 nM
O=C1N=C(NCCc2ccc(Cl)cc2)S/C1=C\c1ccc2ncccc2c1 [RO4498479-000],potency estimated from few doses,"[5]; compound concentrations: 100 nM and 1000 nM (sheet 'Samples'), CATDS: 2.4350372788697498E-2",119 nM
same,potency estimated from few doses,"[17]; compound concentrations: 100 nM and 1000 nM (sheet 'Samples'), CATDS: 8.2845593333633408E-3",909 nM
same,potency estimated from few doses,"[6]; compound concentrations: 100 nM and 1000 nM (sheet 'Samples'), CATDS: 2.1515421316076401E-2",142 nM
same,potency estimated from few doses,"[7]; compound concentrations: 100 nM and 1000 nM (sheet 'Samples'), CATDS: 1.93209734431329E-2",166 nM
same,potency estimated from few doses,[18],511 nM
same,potency estimated from few doses,"[8]; compound concentrations: 100 nM and 1000 nM (sheet 'Samples'), CATDS: 9.9630845977556094E-3",560 nM
same,potency estimated from few doses,[9]; CATDS: 9.5723230975851108E-3,617 nM
same,potency estimated from few doses,[19],2040 nM
same,potency estimated from few doses,"[10]; compound concentrations: 100 nM and 1000 nM (sheet 'Samples'), CATDS: 1.52584065926915E-2",242 nM
same,potency estimated from few doses,"[11]; compound concentrations: 100 nM and 1000 nM (sheet 'Samples'), CATDS: 1.37789233680672E-2",289 nM
same,potency estimated from few doses,[20],1490 nM
same,potency estimated from few doses,"[12]; compound concentrations: 100 nM and 1000 nM (sheet 'Samples'), CATDS: 7.7984631053202198E-3",1100 nM
same,potency estimated from few doses,"[2]; compound concentrations: 100 nM and 1000 nM (sheet 'Samples'), CATDS: 8.2429468538409798E-3",923 nM
same,potency estimated from few doses,"[3]; compound concentrations: 100 nM and 1000 nM (sheet 'Samples'), CATDS: 8.1476846710640503E-3",956 nM
same,potency estimated from few doses,"[13]; compound concentrations: 100 nM and 1000 nM (sheet 'Samples'), CATDS: 1.6323674836543501E-2",216 nM
same,potency estimated from few doses,"[14]; compound concentrations: 100 nM and 1000 nM (sheet 'Samples'), CATDS: 1.5270520713179201E-2",242 nM
same,potency estimated from few doses,"[15]; compound concentrations: 100 nM and 1000 nM (sheet 'Samples'), CATDS: 1.4642324519722799E-2",260 nM
same,potency estimated from few doses,"[4]; compound concentrations: 100 nM and 1000 nM (sheet 'Samples'), CATDS: 8.8639953478003106E-3",751 nM
same,potency estimated from few doses,"[16]; compound concentrations: 100 nM and 1000 nM (sheet 'Samples'), CATDS: 1.88242032678454E-2",173 nM
CCn1c(-c2nonc2N)nc2c(C#CC(C)(C)O)nc(OCCNC)cc21.Cl [GSK949675A],potency estimated from few doses,[8]; [21],401 nM
same,potency estimated from few doses,[12]; [21],1680 nM
